Experimental data reported in PubChem BioAssay AID652257 (The Scripps Research Institute Molecular Screening Center, 2013).
Hit rate of the full screen: of about 370,000 compounds, about 4,800 (1.3%) were called active. The list comes from a sample in which actives are over-represented; it also holds similar structures and randomly drawn compounds. A number with no mark means an inactive call.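 Rule for the calls: active = inhibition above about 21% made by adding two undisclosed values (limit read from the data); inactive = the rest.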

Biological target: Protein arginine N-methyltransferase 1 (Homo sapiens) (UniProt Q99873)
Test: human PRMT1 activity-probe blockers – biochemical, fluorescence polarization, primary screen (AID 652257)
Settings: recombinant PRMT1, activity-based probe fluorescence polarization; at 2.79 µM; active compounds read high

Chain of Protein arginine N-methyltransferase 1 (Homo sapiens) (Q99873 whole entry, looked up): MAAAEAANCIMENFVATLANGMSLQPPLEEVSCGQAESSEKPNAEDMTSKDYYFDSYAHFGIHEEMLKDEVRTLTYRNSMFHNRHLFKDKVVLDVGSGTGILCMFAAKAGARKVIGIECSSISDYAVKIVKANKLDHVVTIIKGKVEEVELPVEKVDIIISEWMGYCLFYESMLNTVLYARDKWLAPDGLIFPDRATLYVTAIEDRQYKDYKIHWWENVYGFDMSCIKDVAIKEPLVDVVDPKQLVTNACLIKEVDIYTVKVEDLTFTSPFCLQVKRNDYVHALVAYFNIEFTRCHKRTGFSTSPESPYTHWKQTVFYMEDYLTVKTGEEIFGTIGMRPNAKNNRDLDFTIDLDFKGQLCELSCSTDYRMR

For `Cc1cc(/C=N/Nc2ccc([N+](=O)[O-])cn2)c(C)n1-c1cccc(C(=O)O)c1`, the inhibition was 23.6% (active).
In the case of `CCOC(=O)c1cc2n(c1N)-c1ccccc1C2=O`, the inhibition is reported as 29.4% (active).
In the case of `O=C1C=CC(=O)N1c1ccc(N2CCCCC2)cc1`, the inhibition is reported as 90.5% (active).
For `CC(C)(C)NC(=O)COc1ccc(CNc2ccc3[nH]c(=O)[nH]c3c2)cc1`, the inhibition was 35.9% (active).
In the case of `CN(C)C(=S)N=c1ssc(=S)n1Cc1ccco1`, the inhibition is reported as 27% (active).
For `CSc1nc(C)cc(SC(C(C)=O)C(=O)Nc2ccccc2)n1` (stereo unspecified), the inhibition was 73.7% (active).
With `CC(=O)N(C1=C(Cl)C(=O)c2ccccc2C1=O)c1ccc(C(=O)O)cc1` the inhibition was 87.5% (active).
`COc1ccc(N2C(=O)CC(Sc3n[nH]c(-c4ccc(C)cc4)n3)C2=O)cc1` (stereo unspecified) was tested, and the inhibition was 66% (active).
`O=C1CC(Sc2ncn[nH]2)C(=O)N1c1ccccc1` (stereo unspecified) was tested, and the inhibition was 60.4% (active).
In the case of `Cc1ccc(N2C(=O)CC(Sc3ncn[nH]3)C2=O)cc1` (stereo unspecified), the inhibition is reported as 85.1% (active).
With `Cc1ccc2nc(N3C(=O)C(O)=C(C(=O)c4ccco4)C3c3cccc(O)c3)sc2c1` (stereo unspecified) the inhibition was 24% (active).

Compared with `Cc1cccc(C(=O)NC(=S)N2CCN(c3ccc([N+](=O)[O-])cc3)CC2)c1`, `CN1CCN(C(=O)c2cnn(-c3ccccc3)c2NC(=O)c2ccc([N+](=O)[O-])cc2)CC1` is higher in inhibition: -2.54% for the first, 4.06% for the second.

Going from `Cc1ccccc1NC(=O)COC(=O)c1ccc(Sc2ncn[nH]2)c([N+](=O)[O-])c1` to `O=C(CSc1ncn[nH]1)Nc1ccnc2ccccc12`, the inhibition rises from -0.43% to 0.32%.

Going from `O=C(O)c1[nH]c2ccccc2c1C(c1cccc(O)c1)c1c(C(=O)O)[nH]c2ccccc12` to `Cc1c(C(C)c2ccccc2O)[nH]c2ccccc12` (stereo unspecified), the inhibition rises from -1.91% to 2.86%.

Compared with `CCOC(=O)c1ccn(S(=O)(=O)c2ccc(C)cc2)c1-c1ccccc1`, `Cc1cccc(OCCCC(=O)Nc2ccc(S(=O)(=O)N3CCCC3)cc2)c1` is higher in inhibition: -3.46% for the first, 0.23% for the second.

Compared with `CCOC(=O)c1ccccc1NC(=O)c1c(N)n(C)c(=O)[nH]c1=O`, `CCOC(=O)c1ccc(N2C(=O)CC(Sc3nc(O)c(CC)c(=O)[nH]3)C2=O)cc1` (stereo unspecified) is lower in inhibition: 1.71% for the first, -0.27% for the second.

Going from `COc1cc(/C=C/C(=O)n2cnc3ccccc32)cc(OC)c1OC` to `CCc1c(-c2ccccc2OC)ncn1CCc1ccccc1OC`, the inhibition falls from 5.15% to -6.39%.

Compared with `NS(=O)(=O)c1ccc(NC(=S)NC(=O)c2cccnc2)cc1`, `COc1ccc(NC(=O)C(C)SCc2ccccc2)cc1` (stereo unspecified) is higher in inhibition: 0.33% for the first, 1.07% for the second.

Going from `C=CCN1C(C(=O)OC)CN(Cc2cn(Cc3ccccc3)nn2)CCS1(=O)=O` (stereo unspecified) to `O=C(NC1CCCC1)C1CSCCS(=O)(=O)N1Cc1ccccc1` (stereo unspecified), the inhibition rises from -1.05% to -0.44%.

First: COc1ccc(C(=O)OCC(=O)Nc2ccc3[nH]c(=O)[nH]c3c2)c(OC)c1OC
Second: O=C(COc1ccc([N+](=O)[O-])cc1Cl)Nc1ccc2[nH]c(=O)[nH]c2c1
The inhibition of the first is higher: 3.04% for the first, 1.93% for the second.

Going from `O=S1(=O)c2c(cccc2N2CCSCC2)Oc2ccccc2CN1Cc1cn(Cc2ccc(F)cc2)nn1` to `O=S1(=O)c2ccc(N3CCN(Cc4ccccc4F)CC3)cc2Oc2ccccc2CN1Cc1cn(Cc2ccc(Cl)cc2)nn1`, the inhibition falls from -0.69% to -3.79%.

Compared with `O=C(Nc1ccccc1)N1CCN(Cc2nc3ccccc3c(=O)[nH]2)CC1`, `CN(C(=O)CN1CCN(c2cc(-c3ccc(OCc4ccccc4)cc3)ncn2)CC1)c1ccccc1` is lower in inhibition: 2.82% for the first, -1.91% for the second.

Compared with `CC(=O)N/C(=C\c1ccccc1)C(=O)OC(C)C(=O)N(C)c1ccccc1` (stereo unspecified), `CC[C@@H](CCC(=O)N(c1ccccc1)c1ccccc1)C1CC1` is lower in inhibition: -2.28% for the first, -2.74% for the second.

First: CCN(CC)C(=O)CSc1nnc(CNc2ccc(F)cc2)n1Cc1ccco1
Second: C=CCSc1nnc(N2C(=O)C(O)=C(C(=O)c3ccco3)C2c2ccc(F)cc2)s1 (stereo unspecified)
The inhibition of the first is lower: 10.1% for the first, 14.8% for the second.

Compared with `CC1CN(Cc2ccco2)C(=S)N(c2ccccc2)C1=O` (stereo unspecified), `Cc1ccnc(SC2CC(=O)N(c3ccccc3)C2=O)n1` (stereo unspecified) is higher in inhibition: 6.21% for the first, 8.05% for the second.

Compared with `Cc1ccc2nc(CN(C)C(=O)[C@@H](Cc3ccccc3)NC(=O)[C@H]3O[C@@H](n4ccc(=O)[nH]c4=O)[C@H](O)[C@@H]3O)[nH]c2c1`, `CCCC[C@H](C(=O)N(CC)c1ccccc1)[C@@H](O)c1ccc2ccccc2c1` is lower in inhibition: 1.16% for the first, 1.04% for the second.

Going from `Cc1nnc(SC(C(=O)Nc2cc(Cl)cc(Cl)c2)c2ccccc2)[nH]c1=O` (stereo unspecified) to `O=C(CSc1nnc(-c2ccccn2)n1-c1ccccc1)Nc1ccc2cn[nH]c2c1`, the inhibition falls from 11.5% to 1.03%.

Going from `COc1cccc(N(C)C(=O)[C@@H](C)[C@@H](O)c2ccc3ccccc3c2)c1` to `COc1ccc(N2C(=O)C(O)C2c2ccc(C)cc2)cc1` (stereo unspecified), the inhibition rises from -1.81% to 3.23%.

First: CCOC(=O)N1CCN(C(=O)C[C@H]2C[C@@]3(C(=O)OC)C(=C[C@H](C(C)(C)C)O[C@@H]3C)N(Cc3ccc(Cl)cc3Cl)C2=O)CC1
Second: O=C(Nc1cccc(Cl)c1)OC1CC2CC1[C@H]1CCCCN1[C@H]2Cc1ccccc1 (stereo partly specified)
The inhibition of the first is higher: 1.72% for the first, 1.47% for the second.

Going from `CC(=O)Nc1ccc(N2C(=O)CC(Sc3nccc(C)n3)C2=O)cc1` (stereo unspecified) to `CCOc1ccccc1N1C(=O)CC(Sc2nccc(C)n2)C1=O` (stereo unspecified), the inhibition falls from 15.5% to 14.4%.

Going from `CCCC1CCC2(CCCN2CCOC(=O)NCc2ccccc2)CC1` (stereo unspecified) to `O=C(CCCCCN1C(=O)C2C3C=CC(C3)C2C1=O)Nc1ccccc1` (stereo unspecified), the inhibition falls from 5.29% to -2.78%.

Going from `c1coc(CCNc2ncnc3ccc(-c4ccc5c(c4)OCO5)cc23)c1` to `O=C(C1=C(O)C(=O)N(c2ncccn2)C1c1cccs1)c1ccco1` (stereo unspecified), the inhibition falls from 15% to -1.95%.

First: C=CCn1c(SCC(N)=O)nnc1-c1ccccc1OC
Second: N#Cc1ccccc1OC[C@@H](O)CN1CCC(C(O)(c2ccccc2)c2ccccc2)CC1
The inhibition of the first is higher: 5.94% for the first, -3.45% for the second.

With `O=C(Cn1nc([N+](=O)[O-])nc1Br)NC1CCCCC1` the inhibition was -3.64%.
